# Source: PubChem
# Platelet DG rel – modulates dense granule release in human platelets; human platelet-rich plasma, SFLLRN dense granule ATP release, luminescence; inhibition, %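 (compounds screened at 7.5 µM in platelet-rich plasma)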; hit rate 0.22% among 300,000; AID 1663;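 active = mean replicate score, as percent of positive control, at or above 50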
# NTR1 ag – activates human neurotensin receptor 1; AID 493036; activation, % at 20 µM; P30989; hit rate 0.17% among 330,000; NTR1-U2OS beta-arrestin-GFP spot imaging, agonist mode;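 active = activation at or above 40% of the spot to cytoplasm intensity ratio, with at least 20 cells analyzed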;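 also: 0% = DMSO without peptide and 100% = 100 nM NTR1 peptide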
# Target sequence (P30989 whole entry, looked up): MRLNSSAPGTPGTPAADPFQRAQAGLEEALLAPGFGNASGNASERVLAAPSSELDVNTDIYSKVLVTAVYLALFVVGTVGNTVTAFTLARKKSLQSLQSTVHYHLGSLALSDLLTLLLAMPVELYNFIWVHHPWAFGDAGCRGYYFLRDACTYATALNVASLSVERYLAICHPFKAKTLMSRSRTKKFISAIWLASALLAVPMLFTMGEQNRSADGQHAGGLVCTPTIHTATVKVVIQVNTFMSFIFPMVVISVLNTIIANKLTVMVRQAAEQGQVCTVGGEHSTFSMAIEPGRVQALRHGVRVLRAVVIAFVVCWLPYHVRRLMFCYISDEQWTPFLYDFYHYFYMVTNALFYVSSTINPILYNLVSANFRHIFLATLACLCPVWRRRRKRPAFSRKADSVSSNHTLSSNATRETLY
# HIF activator – HIF pathway transcriptional activation; U2OS HRE-luciferase reporter, luminescence; normalized: DMSO 0%, desferrioxamine 100%; activation, % at 7.5 µM (by protocol); hit rate 0.32% among 300,000; AID 1910;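 active = mean activation of at least 10% of the iron chelator positive control signal, with at least half of replicates also reaching 10%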
# * hit, by the source's call; · = no result shown. In the library only some 0.63% were active in any assay of this set; here they are far more common.
SMILES,Platelet DG rel,NTR1 ag,HIF activator
Cc1ccc(C2CC(c3ccccc3OC(F)F)Nc3ncnn32)cc1 (stereo not given),51*,0,0
Cc1ccc(S(=O)(=O)/N=S(/c2ccccc2)C(C)C)cc1 (stereo not given),·,3,·
Cc1ccc(/C=N/NC(=O)c2ccc(Br)o2)s1,-1,1,9.9*
CCc1ccc(/C=N\NC(=O)c2ccc(Br)o2)s1,4,2,-20
CCOC(=O)c1c(CN2CCN(CCO)CC2)n(-c2ccccc2)c2cc(Br)c(O)cc12,6,5,0
CN(C)c1ccc(/C=N/NC(=O)c2ccn(C)n2)cc1,1,0,3
Cc1nc2sccn2c(=O)c1S(=O)(=O)NC(C)c1ccccc1 (stereo not given),63*,2,0
CC(Oc1ccc2c(-c3ccccc3)cc(=O)oc2c1)C(=O)NCCN1CCOCC1 (stereo not given),15,0,0
CCOC(=O)c1c(C)nc2ccc(C)cn12,-5,1,0
O=C(Nc1cccc(F)c1)C1CC(=O)N(c2ccc(Cl)cc2)C1 (stereo not given),6,0,1
O=C(CCc1nc2ccccc2[nH]1)N1CCc2ccccc2C1,-3,-2,0
CCNC(=O)C12CCC(C)(C(=O)C1Br)C2(C)C (stereo not given),-9,2,0
COc1cc(C(=O)Nc2sc3c(c2C(=O)O)CCC(C)C3)cc(OC)c1OC (stereo not given),6,2,-21
CC(C)c1ccc(C2(C)NC(=O)N(CC(=O)N3CCN(C(=O)c4cccs4)CC3)C2=O)cc1 (stereo not given),·,-2,·
Cc1nc(SCC(=O)c2cccc([N+](=O)[O-])c2)n[nH]1,-8,1,0
COc1cccc(C(=O)N2CCN(Cc3cccc(F)c3)CC2)c1,2,2,-1
CC(C)N1C[C@@]23C=C[C@@H](O2)C(C(=O)OCc2ccccc2)[C@H]3C1=O (stereo not given in full),56*,-1,0
Oc1cccc(/C=N/Nc2nn3cnnc3c3ccccc23)c1,57*,0,0
CN(C(=O)c1ccc(NC(=O)Cc2ccc(NC(=O)C3CCN(C(=O)c4ccccc4)CC3)cc2)cc1)C1CC1,·,-1,·
COC(=O)c1sc(NC(=O)c2ccoc2C)nc1C,57*,·,3
COc1ccc(-c2noc(CN(C)S(=O)(=O)c3ccc(Cl)cc3)n2)cc1OC,5,2,0
CC1(C)Cc2c(C#N)c(SCCC#N)nc(N3CCOCC3)c2CO1,6,0,35*
O=C(CSc1ncn[nH]1)N1CCOCC1,-3,0,0
COc1ccc(/C=N/Nc2nc(-c3cccnc3)nc3ccccc23)cc1OC,7,6,0
COc1ccc2cc3c(N)nn(C(=O)C4CCC(C(C)(C)C)CC4)c3nc2c1 (stereo not given),-7,42*,1
SMILES,Platelet DG rel,NTR1 ag,HIF activator
O=C(/C=C/c1ccccc1Cl)c1ccc(O)cc1,28,2,1
Cn1ccc(C(=O)OCC(=O)Nc2ccccc2)n1,7,0,1
O=C(CCCN1C(=O)/C(=C/c2ccccc2Cl)SC1=S)NNC(=O)c1ccc(Cl)cc1Cl,53*,15,-2
O=C(N/N=C/c1cn(-c2ccccc2)nc1-c1cccs1)c1ccccc1F,3,3,·
Clc1c(CSc2nc3ccccc3o2)nc2sccn12,-2,5,10*
O=C(N/N=C/c1cc([N+](=O)[O-])ccc1O)c1cccc2ccccc12,-7,2,11*
Clc1ccc(CSc2nncn2-c2ccc3c(c2)OCCO3)cc1,0,0,-1
O=C(COC(=O)c1ccccc1)Nc1ccc(Cl)cn1,-3,1,0
COc1cc(/C=C/C(=O)OCC(=O)N2CCCc3ccccc32)ccc1OCC#N,·,1,·
O=C(N/N=C/c1c(O)ccc2ccccc12)c1[nH]ncc1Br,-12,3,115*
CCc1cc2c(=O)[nH]c(-c3ccccn3)nc2s1,8,14,11*
COc1cc2nc(SCc3ccc(Cl)cc3Cl)n(Cc3cccs3)c(=N)c2cc1OC,-11,11,0
COCCN(C(=O)Nc1ccc(OC)cc1OC)C1CCN(C(C)C)CC1,3,0,0
CCOC(=O)N1CCN(C(=O)CCCN2C(=O)CSc3nc(C)cc(C)c32)CC1,53*,-2,0
Cc1ccc(SCC(=O)OCC(=O)NC(C)c2ccc(F)cc2)cc1 (stereo not given),·,8,·
CCCC(C)NC(=O)CN1C(=O)NC2(CCc3ccccc32)C1=O (stereo not given),-3,0,40*
Oc1c(C(Nc2ccccn2)c2cccnc2)cc(Cl)c2cccnc12 (stereo not given),-16,-1,0
C[N+]1=C(/C=C/Nc2ccccc2Cl)C(C)(C)c2ccccc21,23,-1,-1
OCC1(Cc2ccccc2F)CCCN(CCc2ccccc2)C1 (stereo not given),1,1,-2
CC(C)(C)c1csc(NC(=O)c2ccccc2O)n1,1,9,-1
Cc1sc2ncnc(N/N=C/c3cccc(O)c3)c2c1C,4,8,·
Cc1cccc(N2CCN(c3ccc(N4C(=O)CCCC4=O)cc3[N+](=O)[O-])CC2)c1C,6,2,0
CCCCCCCCCS(=O)(=O)N/N=C/c1cccc([N+](=O)[O-])c1,0,2,71*
C/C(=N\NC(=O)c1ccccc1NC(=O)c1ccc(Cl)cc1)c1ccncc1,96*,3,1
CCOC(=O)c1cc2sccc2n1CC(=O)Nc1ccc(OC)cc1,-3,-1,36*
SMILES,Platelet DG rel,NTR1 ag,HIF activator
CN(C)c1ccc(N=Nc2nc3ccccc3n2C)cc1,182*,4,-2
COc1ccc2nc(NC(=O)c3ccoc3C)sc2c1,91*,0,0
COc1cc(/C=N/NC(N)=O)c(Br)cc1OCC(=O)Nc1ccccc1C,80*,6,0
Cn1c(N=Nc2ccccc2)nc2ccccc21,72*,0,0
COCCCNC(=S)Nc1ccc(C)cc1,-2,0,1
CC(=C/c1ccccc1)/C=N/NC(=O)c1nnn(-c2nonc2N)c1CN1CCC(C)CC1,-10,9,0
CCNC(=S)Nc1ccc(N(c2ccccc2)C(C)C)cc1,10,1,0
COc1ccc(NC(=O)c2cc(S(=O)(=O)N3CCOCC3)cn2C)c(OC)c1,59*,0,0
O=C(Cn1nc2ccccc2n1)N/N=C/c1cc([N+](=O)[O-])ccc1O,2,0,4
COc1ccc(S(=O)(=O)N2CCCC2CNC(=O)C(=O)NCc2ccccc2)cc1 (stereo not given),17,1,0
C#CCSc1nc2sc3c(c2c(=O)n1C)CCC3,0,6,-1
COc1ccc(-c2nc(-c3ccccn3)ncc2S(C)(=O)=O)cc1,2,-2,0
Cc1cccc2cc(COC(=O)c3cccc([N+](=O)[O-])c3)c(=O)[nH]c12,1,2,0
Cc1ccc(Cl)cc1N1CCN(S(=O)(=O)c2c(C(=O)N3CCOCC3)c(C)n(C)c2C)CC1,-12,0,0
CN(CC(=O)Nc1ccc(S(=O)(=O)N2CCCC2)cc1)CC(=O)Nc1cccc(F)c1,-2,0,53*
Cc1ccc(S(=O)(=O)NCC(C)n2nc(C)cc2C)cc1 (stereo not given),0,0,0
c1ccc(-c2nnc3sc(-c4ccncc4)nn23)cc1,4,2,0
CCOC(=O)C1=C(Nc2ccccc2)CC(C)(O)C(C(=O)OCC)C1c1ccc(Br)cc1 (stereo not given),-2,5,0
O=C(N/N=C\c1ccc(Cl)s1)c1ccc(Cn2cccn2)o1,-12,0,2
